Measured values published in PubChem BioAssay.
Activity calls are given as the source filed them.

Key:
[1] = binders of probe aFSTL3 on microarray, primary screen, stem cell growth factor project, biochemical, small-molecule microarray, fluorescence 635/667 (AID 1064); settings: higher = more signal;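 also: measures binding of the biotinylated anti-FSTL3 antibody to printed compounds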
[2] = binders from COS7 lysate, DM2A8 probe, primary screen, torsin A project, cell lysate, small-molecule microarray, fluorescence 635/667 (AID 1065); settings: higher = more signal, COS7 lysate expressing mutant human TOR1A
[3] = binders of probe aFGF2 on microarray, primary screen, stem cell growth factor project, biochemical, small-molecule microarray, fluorescence 635/667 (AID 1067); settings: higher = more signal;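 also: measures binding of biotinylated aFGF2 protein to printed compounds on slides; z-score merges feature fluorescence and signal-to-noise across triplicate slides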
[4] = binders of probe aFGF10 on microarray, primary screen, stem cell growth factor project, biochemical, small-molecule microarray, fluorescence 635/667 (AID 1071); settings: higher = more signal;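 also: score merges 667 nm spot intensity and signal to noise from triplicate slides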
[5] = molecular target: Neurogenic locus notch homolog protein 2 (Homo sapiens) (UniProt Q04721); experiment: Notch2 binders on small-molecule microarrays, primary screen, biochemical, small-molecule microarray, 635 nm fluorescence, stem cell growth factors (AID 1073); settings: Notch2 binding, higher = more signal
Neurogenic locus notch homolog protein 2 (Homo sapiens), sequence (Q04721 whole entry, looked up, canonical isoform): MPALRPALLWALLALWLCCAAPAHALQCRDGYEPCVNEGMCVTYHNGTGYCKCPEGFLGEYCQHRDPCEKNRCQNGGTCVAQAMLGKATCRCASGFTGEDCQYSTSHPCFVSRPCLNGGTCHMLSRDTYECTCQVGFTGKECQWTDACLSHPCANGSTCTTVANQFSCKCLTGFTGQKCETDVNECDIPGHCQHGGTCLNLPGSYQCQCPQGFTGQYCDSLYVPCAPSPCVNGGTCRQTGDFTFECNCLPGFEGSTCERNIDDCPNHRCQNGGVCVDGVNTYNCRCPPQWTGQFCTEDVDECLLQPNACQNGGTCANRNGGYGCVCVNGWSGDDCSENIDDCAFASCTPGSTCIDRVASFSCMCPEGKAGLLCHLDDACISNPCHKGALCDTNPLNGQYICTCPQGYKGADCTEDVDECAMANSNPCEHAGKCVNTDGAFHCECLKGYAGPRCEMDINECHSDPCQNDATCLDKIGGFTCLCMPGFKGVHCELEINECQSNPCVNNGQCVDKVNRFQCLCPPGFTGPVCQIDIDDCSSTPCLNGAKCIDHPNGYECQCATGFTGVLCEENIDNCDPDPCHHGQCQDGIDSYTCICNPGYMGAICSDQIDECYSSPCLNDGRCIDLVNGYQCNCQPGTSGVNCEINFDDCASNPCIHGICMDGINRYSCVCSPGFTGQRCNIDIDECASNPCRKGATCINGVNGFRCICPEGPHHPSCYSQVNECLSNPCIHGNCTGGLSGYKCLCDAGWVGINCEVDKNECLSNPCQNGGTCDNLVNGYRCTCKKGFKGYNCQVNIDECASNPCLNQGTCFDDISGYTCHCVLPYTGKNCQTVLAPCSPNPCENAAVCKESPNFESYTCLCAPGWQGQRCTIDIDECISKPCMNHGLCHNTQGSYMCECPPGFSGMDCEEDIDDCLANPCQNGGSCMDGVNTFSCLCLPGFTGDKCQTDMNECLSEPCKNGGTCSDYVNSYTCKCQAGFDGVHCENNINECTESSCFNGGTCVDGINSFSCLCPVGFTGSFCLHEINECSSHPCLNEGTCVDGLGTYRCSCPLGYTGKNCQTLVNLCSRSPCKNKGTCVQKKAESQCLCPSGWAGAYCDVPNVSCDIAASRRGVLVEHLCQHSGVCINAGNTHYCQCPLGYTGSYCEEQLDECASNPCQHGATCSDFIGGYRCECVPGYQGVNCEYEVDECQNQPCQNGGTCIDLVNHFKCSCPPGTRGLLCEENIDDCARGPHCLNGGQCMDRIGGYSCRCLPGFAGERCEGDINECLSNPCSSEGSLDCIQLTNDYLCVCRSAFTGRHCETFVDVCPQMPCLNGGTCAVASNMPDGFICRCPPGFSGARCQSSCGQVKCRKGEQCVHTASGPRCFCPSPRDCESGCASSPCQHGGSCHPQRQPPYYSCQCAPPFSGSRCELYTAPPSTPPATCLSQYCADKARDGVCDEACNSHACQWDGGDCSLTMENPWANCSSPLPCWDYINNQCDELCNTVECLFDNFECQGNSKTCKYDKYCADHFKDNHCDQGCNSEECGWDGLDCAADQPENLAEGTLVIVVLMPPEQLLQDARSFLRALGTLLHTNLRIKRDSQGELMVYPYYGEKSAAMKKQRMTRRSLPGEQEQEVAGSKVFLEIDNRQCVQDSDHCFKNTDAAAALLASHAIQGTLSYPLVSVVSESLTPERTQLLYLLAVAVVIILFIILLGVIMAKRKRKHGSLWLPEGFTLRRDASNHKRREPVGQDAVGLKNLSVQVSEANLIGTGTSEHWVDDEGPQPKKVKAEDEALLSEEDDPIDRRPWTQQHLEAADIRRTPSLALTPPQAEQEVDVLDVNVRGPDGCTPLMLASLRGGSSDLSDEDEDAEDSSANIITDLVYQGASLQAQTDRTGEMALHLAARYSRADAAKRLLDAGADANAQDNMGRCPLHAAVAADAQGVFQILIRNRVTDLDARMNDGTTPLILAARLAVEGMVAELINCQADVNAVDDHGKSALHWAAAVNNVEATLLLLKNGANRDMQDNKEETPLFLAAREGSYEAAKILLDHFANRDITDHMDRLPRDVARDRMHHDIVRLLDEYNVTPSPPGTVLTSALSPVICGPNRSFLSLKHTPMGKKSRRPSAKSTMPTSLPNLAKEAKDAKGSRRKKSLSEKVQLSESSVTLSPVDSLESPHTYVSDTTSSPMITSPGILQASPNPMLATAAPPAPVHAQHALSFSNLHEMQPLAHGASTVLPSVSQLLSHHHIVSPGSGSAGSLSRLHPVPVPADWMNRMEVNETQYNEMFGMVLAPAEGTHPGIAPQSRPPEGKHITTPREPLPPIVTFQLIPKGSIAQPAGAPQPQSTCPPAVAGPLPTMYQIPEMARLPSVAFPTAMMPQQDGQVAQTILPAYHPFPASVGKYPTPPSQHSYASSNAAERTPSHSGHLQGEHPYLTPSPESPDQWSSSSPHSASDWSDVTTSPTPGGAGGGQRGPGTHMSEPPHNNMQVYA

[6] = molecular target: Pro-neuregulin-1, membrane-bound isoform (Homo sapiens) (UniProt Q02297); experiment: NRG1 binders on small-molecule microarrays, primary screen, psychiatric disease protein project, biochemical, small-molecule microarray, fluorescence 635/667 (AID 1075); settings: NRG1 binding, 635 nm fluorescence, higher = more signal;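 also: score combines 667 nm spot fluorescence with signal to noise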
Pro-neuregulin-1, membrane-bound isoform (Homo sapiens), sequence (Q02297 whole entry, looked up, the tested form may be a part, canonical isoform): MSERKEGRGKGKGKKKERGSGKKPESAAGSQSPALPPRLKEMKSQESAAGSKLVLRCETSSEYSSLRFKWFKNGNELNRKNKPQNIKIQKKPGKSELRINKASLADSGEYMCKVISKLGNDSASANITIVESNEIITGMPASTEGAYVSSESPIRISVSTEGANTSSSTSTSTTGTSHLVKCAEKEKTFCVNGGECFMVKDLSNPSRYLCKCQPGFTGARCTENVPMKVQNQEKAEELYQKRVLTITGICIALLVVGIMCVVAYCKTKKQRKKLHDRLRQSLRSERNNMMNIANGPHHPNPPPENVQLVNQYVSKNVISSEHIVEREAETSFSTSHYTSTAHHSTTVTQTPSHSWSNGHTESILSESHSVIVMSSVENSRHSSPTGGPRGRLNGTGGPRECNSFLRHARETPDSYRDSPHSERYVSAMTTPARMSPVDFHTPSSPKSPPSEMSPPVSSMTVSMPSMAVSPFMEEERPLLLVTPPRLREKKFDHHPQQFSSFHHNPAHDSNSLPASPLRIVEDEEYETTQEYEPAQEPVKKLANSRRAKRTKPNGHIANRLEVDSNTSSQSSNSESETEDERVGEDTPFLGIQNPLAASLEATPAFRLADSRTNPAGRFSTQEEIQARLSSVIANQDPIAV

[7] = test system: Neuregulin-1 EGF-like domain; experiment: binders of neuregulin-1 EGF-like domain, primary screen, biochemical, small-molecule microarray, 635 nm fluorescence (AID 1081); settings: small-molecule microarray binding, higher = more signal;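 also: binding of the protein to compounds printed on small-molecule microarray slides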
[8] = FRG1 promoter luciferase signal modulators, primary screen, FRG1 inhibition for FSHD, cell-based, C2C12 myotubes, firefly/Renilla luciferase, luminescence (AID 1084); settings: higher = more signal, called active from +8 up or from −8 down
[9] = binders of probe aFST on microarray, primary screen, stem cell growth factor project, biochemical, small-molecule microarray, fluorescence 635/667 (AID 1086); settings: higher = more signal;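 also: score merges 667 nm fluorescence with signal-to-noise of each printed compound spot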
[10] = binders of probe aHhip on microarray, primary screen, stem cell growth factor project, biochemical, small-molecule microarray, fluorescence 635/667 (AID 1087); settings: higher = more signal;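 also: score merges spot fluorescence at 667nm with spot signal to noise ratio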
[11] = test system: PRMT1 (protein arginine N-methyltransferase 1); experiment: PRMT1 binders on small-molecule microarrays, primary screen, biochemical, small-molecule microarray, 635 nm fluorescence (AID 1088); settings: small-molecule microarray binding, higher = more signal;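 also: binding of Prmt1 protein to compounds spotted on small-molecule microarray slides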
[12] = yeast growth modulation, basal conditions, primary screen, YJM789 clinical isolate, OD600, 24 h (AID 1089);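 also: growth of clinical yeast isolate S. cerevisiae YJM 789 seeded 1000 cells per well; test concentration not given here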; settings: S. cerevisiae YJM789 growth, higher = more signal, called active from +8 up or from −8 down
[13] = fission yeast growth modulation, primary screen, strain 972, OD600, 24 h, no modulator (AID 1090);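 also: basal condition with compound alone and no growth modifier present; test concentration not given here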; settings: S. pombe 972 growth, higher = more signal, called active from +8 up or from −8 down
[14] = S. cerevisiae growth modulation with rapamycin, primary screen, strain BY4716, OD600, 96 h (AID 1091); settings: higher = more signal, called active from +8 up or from −8 down; also: test concentration not given here
[15] = molecular target: Torsin-1A-interacting protein 2 (Homo sapiens) (UniProt Q8NFQ8); experiment: LULL1 binders on small-molecule microarray, primary screen, cell lysate, human LULL1 lysate, 635/667 nm fluorescence (AID 1092); settings: hLULL1 lysate binding, 635 nm fluorescence, higher = more signal;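 also: probe is lysate of COS7 cells overexpressing human LULL1; score merges per-feature 667 nm fluorescence with signal-to-noise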
Torsin-1A-interacting protein 2 (Homo sapiens), sequence (Q8NFQ8 whole entry, looked up): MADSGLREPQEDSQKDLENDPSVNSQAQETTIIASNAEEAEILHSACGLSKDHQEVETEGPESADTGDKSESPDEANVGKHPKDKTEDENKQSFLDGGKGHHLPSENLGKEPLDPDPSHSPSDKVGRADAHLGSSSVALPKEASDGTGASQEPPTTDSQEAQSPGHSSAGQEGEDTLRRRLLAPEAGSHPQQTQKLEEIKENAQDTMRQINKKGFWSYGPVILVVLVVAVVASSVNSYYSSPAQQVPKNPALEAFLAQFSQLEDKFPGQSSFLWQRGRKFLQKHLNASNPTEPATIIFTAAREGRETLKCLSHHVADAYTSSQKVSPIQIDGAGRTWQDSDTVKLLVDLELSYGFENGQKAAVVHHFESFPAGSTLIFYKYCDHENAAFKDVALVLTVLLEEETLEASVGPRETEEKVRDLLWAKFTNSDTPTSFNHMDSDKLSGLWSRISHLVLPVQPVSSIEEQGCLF

[16] = E. coli growth modulation, two-sided OD650, primary screen, E. coli filamentation project, strain DRC41, 24 h (AID 1093); settings: OD650, 24 h, higher = more signal, called active from +8 up or from −8 down;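 also: MC1000 strain lacking acrAB efflux and sulA so SOS filamentation is blocked; test concentration not given here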
[17] = small-molecule microarray binders of probe aLefty2, primary screen, biochemical, biotinylated probe, 635/667 nm fluorescence (AID 1094); settings: higher = more signal;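 also: score merges spot fluorescence near 667 nm with spot signal-to-noise ratio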
[18] = test system: Noggin (protein binding on small-molecule microarray); experiment: Noggin binders on small-molecule microarray, primary screen, biochemical, 635/667 nm fluorescence (AID 1095); settings: 635 nm fluorescence, higher = more signal;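 also: score merges 667 nm feature fluorescence with signal to noise over triplicate slides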
[19] = molecular target: Neurogenic locus notch homolog protein 3 (Homo sapiens) (UniProt Q9UM47); experiment: NOTCH3 binders on small-molecule microarray, primary screen, biochemical, 635/667 nm fluorescence (AID 1096); settings: NOTCH3 binding, 635 nm fluorescence, higher = more signal
[20] = small-molecule microarray binders of probe aEGFR, primary screen, biochemical, biotinylated probe, 635/667 nm fluorescence (AID 1097); settings: higher = more signal;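 also: probe is a biotinylated anti-EGFR antibody binding compounds printed on slides; score combines fluorescence near 667 nm and signal to noise of each spot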

Compound	composite z-score [1]	composite z-score [2]	composite z-score [3]	composite z-score [4]	composite z-score [5]	composite z-score [6]	composite z-score [7]	z-score [8]	composite z-score [9]	composite z-score [10]	composite z-score [11]	z-score [12]	z-score [13]	z-score [14]	composite z-score [15]	z-score [16]	composite z-score [17]	composite z-score [18]	composite z-score [19]	composite z-score [20]
C=CCN1C(=O)[C@]2(O[C@H](CCO)[C@@H]([Si](C)(C)c3ccc(OC)cc3)[C@@H]2C)c2cc(NC(=O)[C@H](C)O)ccc21	-0.561	0.363	-0.0158	1.08	0.327	1.35	1.2	-3.94 (inactive)	-0.412	-0.216	1.53	0.83 (inactive)	-0.759 (inactive)	1.31 (inactive)	2.77	0.64 (inactive)	-0.166	0.392	1.02	-0.151
CCCCCN1CC=CC23O[C@@H]4C=CCOC(=O)[C@@H]4[C@H]2C(=O)N(CCCO)[C@@H]3C1=O (stereo not given in full)	-0.295	0.777	-0.195	-0.549	-0.661	2.05	1.27	-0.482 (inactive)	-0.643	-0.236	1.55	0.811 (inactive)	-0.717 (inactive)	-1.05 (inactive)	3.5	3.09 (inactive)	-0.221	0.243	0.0152	-0.185
COC(=O)C(CC#Cc1ccc2c(c1)[C@]1(C(=O)N2)[C@H](c2ccc(OCCO)cc2)N2[C@H](c3ccccc3)[C@H](c3ccccc3)OC(=O)[C@H]2[C@@H]1C(=O)NC[C@H](O)c1ccccc1)C(=O)OC	0.194	0.855	-0.0011	1.12	0.694	1.29	1.26	1.03 (inactive)	-0.0592	0.0274	1.54	2.37 (inactive)	0.31 (inactive)	7.43 (inactive)	2.41	1.89 (inactive)	-0.141	0.617	0.908	-0.0856
O=C1C[C@]2(c3ccc([N+](=O)[O-])cc3)C(=O)N(CC(F)(F)F)c3cc(CO)ccc3[C@H]2N1CC12CC3CC(CC(C3)C1)C2	-0.127	0.0228	-0.101	0.0063	-0.284	-0.0962	0.988	-0.659 (inactive)	0.0443	-0.249	1.08	0.116 (inactive)	1.21 (inactive)	-1.69 (inactive)	2.49	-0.577 (inactive)	-0.145	0.363	-0.234	-0.0972
Cc1ccc(S[C@]2(C(=O)NC3CC3)CC(=O)N(C3CCCCC3)[C@@H]2c2ccc(CO)cc2I)cc1	-0.208	0.298	-0.0328	0.48	1.03	1.29	1.31	-4.48 (inactive)	0.431	0.118	1.53	0.0615 (inactive)	0.532 (inactive)	1.38 (inactive)	2.6	1.26 (inactive)	-0.138	0.659	1.06	-0.0703
